VACV Venus inh = inhibitors of vaccinia virus (Venus reporter). Vaccinia virus Venus reporter expression, fluorescence. Potency, µM (series often up to 36.5 µM), for inactives: top-dose activity change, negative = inhibition, usual class: inhibitors. 330,000 compounds, 0.46% hits; calls by dose curve; tested in A549 cells; further: on the % scale 0 is the no-effect control and ±100 the full control effect; nearly all actives have a fitted effect of over 30% in size
HCV inh = inhibitors of hepatitis C virus infection; Huh7.5.1 HCVcc-Cre infection, luciferase reporter, 44 h; Potency, µM (titrated, usually from 41.8 µM), for the others: top-dose activity change, negative = inhibition, usual class: inhibitors; 340,000 compounds, 3.4% hits; AID 651820; further: on the % scale 0 is the no-effect control and ±100 the full control effect
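HCVcc-Cre virus at an moi near 0.5 was added right after compound to cells cultured 4 h from seeding (1,000 cells/well). Luciferase activity was determined 44 h later, 15 min after substrate addition at RT.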
Pf growth 48h = inhibits P. falciparum growth in the first generation, 48 h. P. falciparum luciferase growth in erythrocytes, 48 h. AID 504832. Potency, µM (highest dose often 28.7 µM), without a hit: at the highest dose activity change, negative = inhibition, usual class: inhibitors. 310,000 compounds, 5.9% hits; further: on the % scale 0 is the no-effect control and ±100 the full control effect
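Read-out is firefly luciferase luminescence from an integrated reporter in P. falciparum, so falling signal marks reduced parasite growth. Infected erythrocytes were at 2% hematocrit and 0.1% parasitemia (final) in Albumax-supplemented RPMI 1640.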
NS1 function inh = blocks influenza NS1 protein function | Potency, µM (doses to about 46.1 µM), for the others: at the top dose activity, positive = more growth | 270,000 compounds, 0.4% hits | AID 2326; calls by dose curve; further: actives are rising curves; nearly all actives have a fitted effect of over 50% in size
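Growth recovery, yeast-based: influenza A NS1 expressed in S. cerevisiae causes slow growth, and suppressors are detected by OD600. The parent strain without NS1 is used as positive control.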
Vaccinia mCherry = inhibitors of vaccinia virus infection (mCherry reporter signal) | Vaccinia virus mCherry reporter infection, fluorescence | Potency, µM (doses to about 36.5 µM), inactives show at the highest dose activity change, negative = inhibition, most hits filed as inhibitors | 310,000 compounds, 0.63% hits | AID 720579; calls by dose curve; tested in A549 cells; further: on the % scale 0 is the no-effect control and ±100 the full control effect; nearly all actives have a fitted effect of over 35% in size
Pf growth 96h = inhibits malaria parasite growth, 96 h | P. falciparum luciferase reporter growth, 96 h | Potency, µM (series often up to 28.7 µM), for the others: at the highest dose activity change, negative = inhibition, actives largely listed as inhibitors | 320,000 compounds, 6.9% hits | AID 504834; further: on the % scale 0 is the no-effect control and ±100 the full control effect
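Plates of compound plus infected erythrocytes (2% hematocrit, 0.05% parasitemia final) incubate 96 hours, 37 C, 5% CO2. Detection reagent added; reduced luminescence from the parasites' luciferase reporter flags inhibition.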
Numbers without * were called inactive; i = inactive; ? = inconclusive; · = no result shown. Compounds with a hit are over-represented: about 11% of the library has one in this group of screens. Unless noted, the call rests on the fitted dose curve; in most records, active means well fitted inhibition curve with a large enough effect; inconclusive means small, poorly fitted or top-dose-only effect, or another doubt; inactive means no such curve, though single readings can be large or run the other way. Potency means the concentration at half of the fitted maximal effect.

SMILES	VACV Venus inh	HCV inh	Pf growth 48h	NS1 function inh	Vaccinia mCherry	Pf growth 96h
NS(=O)(=O)c1ccc(Sc2nc3ccccc3s2)c([N+](=O)[O-])c1	?	22.4µM*	-13.8%	7.9%	?	-10.3%
O=S(=O)(NCc1ccncc1)c1ccc(F)c(F)c1	-26.2%	·	·	·	?	·
CCN(CC)Cc1c(O)ccc2c(C)c(CC(=O)OC)c(=O)oc12	·	10.8%	·	-4.6%	·	11.5%
Cc1ccc2[nH]c(=O)c(CN(Cc3cccs3)Cc3nnnn3Cc3ccco3)cc2c1	-17.9%	·	·	·	-1.5%	·
COC(=O)c1ccc(COc2ccc(C(C)(C)C)cc2)o1	-9.2%	-11.6%	132.5%	-11.4%	i	?
O=c1c2ccsc2ncn1Cc1ccc(Cl)cc1	-8.0%	10.4%	5.2%	-38.4%	·	?
CNC(=S)N1C2CCC1CC(NC(=O)NC13CC4CC(CC(C4)C1)C3)C2 (stereo unspecified)	-16.4%	-6.3%	11.7µM*	4.7%	-6.5%	?
CCCN(CCC)C(=O)Cn1c(=O)n(CCCCC(=O)NCc2ccco2)c(=O)c2ccccc21	-3.1%	11.5%	·	-5.6%	·	11.7µM*
CCn1cc(C2C3=C(CC(C)(C)CC3=O)N(c3ccc(C)cc3)C3=C2C(=O)CC(C)(C)C3)c(C)n1	-15.1%	1.0%	·	·	-10.5%	·
COc1cc2c(NC3CCN(C)CC3)nc(N3CCCN(C)CC3)nc2cc1OCCOCCN(C)C	-20.5%	·	·	·	-23.1%	·
COc1ccccc1NS(=O)(=O)c1cc(NC(=S)NCCN2CCOCC2)ccc1N1CCOCC1	-11.3%	-20.6%	?	13.7%	-22.9%	14.7µM*
O=C(O)c1ccc(/C=N/Nc2ccc(Cl)nn2)cc1	8.9%	19.4%	38.1%	7.1%	-10.3%	9.2%
O=C(Nc1ccccc1C(=O)N1CCCCC1)c1ccccc1C(F)(F)F	-8.4%	·	?	6.8%	i	2.6%
COc1ccccc1N(C(=O)c1ccncc1)c1nc(-c2ccc([N+](=O)[O-])cc2)cs1	-24.9%	?	9.28µM*	18.3%	?	?
Cc1ccc(CN2C(=O)C(C)Nc3ncnc(N4CCN(c5ccccn5)CC4)c32)cc1 (stereo unspecified)	-20.5%	?	11.7µM*	·	-5.5%	11.7µM*
O=C(CCN1CCCCC1)c1ccc2c(c1)OCCO2	?	-3.1%	-6.9%	-81.1%	?	0.8%
COc1ccc2nc(N3C(=O)/C(=C/c4ccccc4)NC3=S)sc2c1	30.4%	?	?	17.4%	-6.9%	0.828µM*
CC(C)Cn1[nH]c2c3c(ccc2c1=O)C(=O)c1ccccc1C3=O	-26.9%	11.2µM*	10.4µM*	2.0%	·	?
COc1ccc(Nc2ccccc2NC(=O)c2ccccc2Br)cc1	-3.1%	?	1.65µM*	-38.8%	-14.5%	2.08µM*
COc1ccccc1CCC(=O)Nc1cccc(S(=O)(=O)N2CCOCC2)c1	-16.0%	?	?	10.9%	-27.2%	-27.1%
COc1cc(N2C(=O)CSC23C(=O)N(C)c2ccccc23)cc(OC)c1OC (stereo unspecified)	13.9%	·	·	·	5.7%	·
Cc1sc2nc(CSCC(=O)Nc3ccccc3C#N)[nH]c(=O)c2c1C	?	27.4%	-8.1%	20.2%	i	5.22µM*
O=C1C(=O)N(Cc2cccnc2)C(c2ccccn2)/C1=C(/O)c1ccc(F)cc1 (stereo unspecified)	-17.2%	-3.2%	33.3%	?	-9.1%	?
CCOC(=O)C1=C(C)NC(C)=C(C(=O)OCC)C1c1ccc(O)cc1	-2.7%	-5.5%	-19.1%	-6.1%	·	·
Cc1ccccc1OCCn1c(=O)sc2ccccc21	-4.6%	-4.7%	13.1µM*	-2.3%	·	1.1%
SMILES	VACV Venus inh	HCV inh	Pf growth 48h	NS1 function inh	Vaccinia mCherry	Pf growth 96h
COc1cc(OC)cc(-c2c(-c3cccs3)c3cc(-c4ccc5cc[nH]c5c4)ccc3n2C)c1	-19.6%	4.47µM*	10.4µM*	·	?	?
COc1ccc(CNC(=O)COC(=O)/C=C/c2ccc(Cl)cc2)cc1	-3.5%	16.7%	-13.6%	·	0.6%	19.4%
CN(C)C(=O)N1CCN(C(=O)c2ccccc2Sc2ccccc2C#N)CC1	-17.0%	19.0%	24.1%	0.7%	-13.9%	·
O=C(COc1ccc2c3c(c(=O)oc2c1)CCC3)Nc1ccc(CCO)cc1	·	-13.0%	4.7%	-2.4%	·	9.6%
O=C(O)CSc1c2ccccc2cc2ccccc12	·	0.6%	-4.5%	-114.3%	·	-27.4%
CCOc1cccc(CN(C)CC2CCCN(CCc3ccc(Cl)cc3)C2)c1O (stereo unspecified)	·	5.01µM*	3.7µM*	0.0%	·	1.47µM*
